The record followed here is PubChem BioAssay (NCI).

The panel holds about 83,000 compounds, 20% with a hit somewhere; the sample as a whole holds those more often.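 Each cell line was grown in a 96-well plate and treated with one concentration of compound for 48 hours. Values below 10 were considered active.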 Values without a mark were called inactive. Calls of active or inactive are those of the source.

Among the test systems are HCT-15 colon; HT29 colon; SNB-75 CNS; SNB-19 CNS; U251 CNS; PC-3 prostate; SK-MEL-5 melanoma; UACC-62 melanoma; LOX IMVI melanoma; SK-MEL-28 melanoma; SK-MEL-2 melanoma; EKVX NSCLC; SN12C renal; UO-31 renal; TK-10 renal; ACHN renal; CAKI-1 renal; A498 renal; CCRF-CEM leukemia; MOLT-4 leukemia.
What all share (test): NCI-60 one-dose screen, 48 h (100 = growth as untreated, 0 = no growth, -100 = all killed)
Holding throughout (conditions): 10 µM unless noted

`C=C1C(=O)O[C@H]2[C@H]1CC/C(COC(=O)CSCCSCC(=O)OC/C1=C/CC[C@@]3(C)O[C@H]3[C@H]3OC(=O)C(=C)[C@@H]3CC1)=C\CC[C@@]1(C)O[C@@H]21`: the growth in the assay with HCT-15 colon was -18.1% (active); with HT29 colon, 0.0255% (active); in the assay on SNB-75 CNS, 56.6%; in the assay with SNB-19 CNS, 55.9%; in the assay on U251 CNS, 7.29% (active); with PC-3 prostate, 1.19% (active). Moreover, the growth was 78.4% with SK-MEL-5 melanoma; 25.6% in the assay with UACC-62 melanoma; -53.3% (active) in the assay with LOX IMVI melanoma; 4.71% (active) with SK-MEL-28 melanoma; 70% in the assay on SK-MEL-2 melanoma; 11% in the assay on EKVX NSCLC. For the same molecule, the growth with SN12C renal was -10.4% (active); in the assay with UO-31 renal it was 7.85% (active); with TK-10 renal it was 16.6%; with ACHN renal, 2.6% (active); with CAKI-1 renal, 9.17% (active); in the assay with A498 renal it was 88.7%. Besides, the growth was -41.5% (active) with CCRF-CEM leukemia and -22.5% (active) in the assay with MOLT-4 leukemia.
Regarding `O=S(=O)(NCCNc1nccc(-c2c(-c3cccc(F)c3)nc3occn23)n1)c1ccc(Br)cc1`, the growth is 77.9% in the assay on HCT-15 colon; 52.3% in the assay with HT29 colon; 78.4% in the assay with SNB-75 CNS; 93.3% in the assay on SNB-19 CNS; 85.5% in the assay with U251 CNS; 73.8% with PC-3 prostate. Moreover, the growth in the assay with SK-MEL-5 melanoma was 76.3%; with UACC-62 melanoma, 77.5%; in the assay with LOX IMVI melanoma, 75.9%; with SK-MEL-28 melanoma, 91.9%; in the assay on SK-MEL-2 melanoma, 103%; in the assay on EKVX NSCLC it was 89.5%. Further, the growth in the assay on SN12C renal is 78.7%; in the assay on UO-31 renal, 64%; in the assay with TK-10 renal it was 103%; in the assay with ACHN renal, 62%; in the assay with CAKI-1 renal, 70.5%; with A498 renal it was 81.3%. The growth in the assay with CCRF-CEM leukemia was 60.3%; in the assay on MOLT-4 leukemia it was 82.5%.
With `CCOC(=O)c1c(C)nc2c(c1N)CC(=O)N2Cc1cc(F)cc(Cl)c1`, the growth with HCT-15 colon is 80.5%; in the assay with HT29 colon it was 77.1%; with SNB-75 CNS, 71.6%; with SNB-19 CNS, 100%; with U251 CNS it was 90.8%; in the assay on PC-3 prostate, 77.9%. Besides, the growth in the assay on SK-MEL-5 melanoma is 74.9%; with UACC-62 melanoma, 78%; in the assay on LOX IMVI melanoma, 96.5%; in the assay with SK-MEL-28 melanoma it was 105%; with SK-MEL-2 melanoma, 118%; in the assay on EKVX NSCLC, 85.3%. In addition, the growth in the assay with SN12C renal is 93.2%; with UO-31 renal, 84.6%; in the assay with TK-10 renal it was 92.1%; with ACHN renal it was 88.2%; with CAKI-1 renal, 75.8%; in the assay with A498 renal, 76.7%. Besides, the growth was 95.2% in the assay on CCRF-CEM leukemia and 95.9% in the assay on MOLT-4 leukemia.
Turning to `O=S(=O)(Nc1ccc(Cl)cc1)c1ccc(-c2cnc(C3CC3)o2)cc1`, the growth in the assay with HCT-15 colon was 27.9%; with HT29 colon, 15.4%; with SNB-75 CNS it was -11.9% (active); in the assay on SNB-19 CNS it was 30%; in the assay with U251 CNS it was 24.4%; with PC-3 prostate, 24.2%. In addition, the growth was 15.2% in the assay with SK-MEL-5 melanoma; 17.3% in the assay with UACC-62 melanoma; 50.5% in the assay on LOX IMVI melanoma; 61.4% in the assay on SK-MEL-28 melanoma; 39.8% with SK-MEL-2 melanoma; 47.9% in the assay on EKVX NSCLC. Further, the growth in the assay on SN12C renal is 36.4%; with UO-31 renal, 41.5%; in the assay with TK-10 renal it was 54.2%; in the assay with ACHN renal, 35.4%; with CAKI-1 renal it was 31.6%; in the assay with A498 renal it was 0.162% (active). In addition, the figures for the growth in the assay with CCRF-CEM leukemia and in the assay on MOLT-4 leukemia were 11.4% and 14.2%, respectively.
Regarding `Oc1c(Cl)cc(Cl)c2ccc(Cn3cc(-c4cc(F)cc(F)c4)nn3)nc12`, the growth with HCT-15 colon was 41.9%; with HT29 colon, 68.5%; in the assay with SNB-75 CNS, 58.6%; in the assay on SNB-19 CNS, 94.1%; in the assay on U251 CNS, 96.2%; in the assay on PC-3 prostate it was 84.8%. Moreover, the growth with SK-MEL-5 melanoma was 98.5%; in the assay on UACC-62 melanoma it was 74.1%; in the assay with LOX IMVI melanoma it was 20.8%; in the assay with SK-MEL-28 melanoma, 61.4%; in the assay on SK-MEL-2 melanoma, 96.3%; in the assay with EKVX NSCLC it was 84.7%. In addition, the growth with SN12C renal was 78.7%; in the assay with UO-31 renal it was 68.3%; with TK-10 renal it was 102%; in the assay on ACHN renal, 36.5%; in the assay on CAKI-1 renal, 18.1%; with A498 renal, 99.4%. The growth in the assay on CCRF-CEM leukemia was 4.58% (active); with MOLT-4 leukemia, 17.4%.
On to `O=C1/C(=C/c2cccs2)SC(=S)N1CCCN1CCOCC1`, for which the growth was 83.6% in the assay with HCT-15 colon; 103% in the assay with HT29 colon; 99% in the assay on SNB-75 CNS; 92.5% with SNB-19 CNS; 94.8% in the assay on U251 CNS; 75.5% in the assay with PC-3 prostate. For the same molecule, the growth in the assay on SK-MEL-5 melanoma was 95.3%; with UACC-62 melanoma it was 79.1%; in the assay with LOX IMVI melanoma, 89.1%; in the assay on SK-MEL-28 melanoma, 95.8%; in the assay with SK-MEL-2 melanoma it was 101%; in the assay on EKVX NSCLC, 94.8%. The growth in the assay with SN12C renal was 83.3%; in the assay with UO-31 renal it was 82.4%; with TK-10 renal it was 122%; in the assay with ACHN renal, 95.3%; with CAKI-1 renal, 91.5%; in the assay on A498 renal, 72.2%. Further, the growth in the assay on CCRF-CEM leukemia is 87.5%; with MOLT-4 leukemia it was 101%.
In the case of `CCCCCCCCCCCCCCCC(N)c1ccccc1` (stereo not given), the growth was -73.9% (active) with HCT-15 colon; -65.3% (active) in the assay with HT29 colon; 66.2% in the assay on SNB-75 CNS; 23.9% in the assay with SNB-19 CNS; -93.2% (active) with U251 CNS; 5.14% (active) with PC-3 prostate. Further, the growth in the assay on SK-MEL-5 melanoma is 87.8%; in the assay on UACC-62 melanoma, 79.2%; with LOX IMVI melanoma, -100% (active); in the assay on SK-MEL-28 melanoma, 85.3%; in the assay on SK-MEL-2 melanoma it was 70.8%; with EKVX NSCLC, 25.3%. Also, the growth with SN12C renal was 28%; in the assay with UO-31 renal, 26.2%; with TK-10 renal it was 52.2%; with ACHN renal, -50.3% (active); with CAKI-1 renal, 9.49% (active); with A498 renal, 60.8%. Besides, the growth with CCRF-CEM leukemia was -1.76% (active); in the assay on MOLT-4 leukemia, -38.6% (active).
Consider `CN(C)CCCn1c2c(c3ncccc3c1=O)C(=O)c1ccccc1-2`, for which the growth in the assay with HCT-15 colon is 28.6%; in the assay on HT29 colon it was 20.9%; in the assay on SNB-75 CNS, 79%; in the assay with SNB-19 CNS, 37.3%; in the assay with U251 CNS, 29%; in the assay with PC-3 prostate, 39%. Besides, the growth with SK-MEL-5 melanoma is 30.7%; with UACC-62 melanoma it was 34.6%; with LOX IMVI melanoma, 19.1%; with SK-MEL-28 melanoma it was 65%; in the assay on SK-MEL-2 melanoma, 81.8%; with EKVX NSCLC, 81.7%. Besides, the growth is 34.7% in the assay with SN12C renal; 32% in the assay on UO-31 renal; 52.3% in the assay on TK-10 renal; 15.2% in the assay with ACHN renal; 52.7% in the assay on CAKI-1 renal; 57.5% in the assay with A498 renal. Further, the growth in the assay with CCRF-CEM leukemia is 50.4%; with MOLT-4 leukemia it was 17.3%.
